# Screens from PubChem BioAssay.
# Pf growth 96h: P. falciparum growth inhibition at 96 hour, primary screen for plastid delayed-death inhibitors; P. falciparum luciferase reporter growth, 96 h; Potency, µM (titrated, usually from 28.7 µM), without a hit: at the highest dose activity change, negative = inhibition, most hits filed as inhibitors; 320,000 tested, 6.9% active
#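 Two parasite generations (96 h, 37 C, 5% CO2) of compound exposure in infected erythrocytes (0.05% parasitemia, 2% hematocrit). Luciferase-reporter P. falciparum; decreased luminescence indicates inhibited growth, aimed at apicoplast-acting delayed death.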
# AMA1 RON2 block: inhibitors of Plasmodium falciparum AMA1-RON2 interaction; AlphaScreen AMA1-biotinylated RON2 peptide binding; Potency, µM (highest dose often 58.2 µM), inactives show at the highest dose activity change, negative = inhibition, usual class: inhibitors; 360,000 tested, 0.2% active;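 further: 0% = vehicle wells and -100% = peptide control; nearly all actives have a fitted effect of over 45% in size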
#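 AMA1 (3D7) with his tag at 25 nM final met compounds first, then biotinylated RON2 peptide at 25 nM; detection used donor plus acceptor beads, 10 µg/mL apiece, read by AlphaScreen after 30 min at room temperature.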
# VACV Venus inh: inhibitors of vaccinia virus (Venus reporter). Vaccinia virus Venus reporter expression, fluorescence. Potency, µM (doses to about 36.5 µM), inactives show at the top dose activity change, negative = inhibition, hits mostly inhibitors. 330,000 tested, 0.46% active. AID 720580; calls by dose curve; tested in A549 cells; further: nearly all actives have a fitted effect of over 30% in size
# Pf growth 48h: inhibits P. falciparum growth in the first generation, 48 h. Potency, µM (top dose mostly 28.7 µM), for the others: at the top dose activity change, negative = inhibition, usual class: inhibitors. P. falciparum luciferase growth in erythrocytes, 48 h. 310,000 tested, 5.9% active
#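 Luminescence readout; reporter = integrated firefly luciferase in P. falciparum. RBC culture at 2% hematocrit, 0.1% parasitemia final, 37 C/5% CO2; decreased signal taken as growth inhibition.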
# VACV mCherry inh: inhibitors of vaccinia virus infection (mCherry reporter signal). AID 720579. 310,000 tested, 0.63% active. Vaccinia virus mCherry reporter infection, fluorescence. Potency, µM (titrated, usually from 36.5 µM), for the others: top-dose activity change, negative = inhibition, actives largely listed as inhibitors; calls by dose curve; tested in A549 cells; further: nearly all actives have a fitted effect of over 35% in size
# Active calls of the source: *; i = inactive; u = inconclusive; x = no result shown; [ ] = remark or other dose. In the library only some 8.7% were active in any assay of this set; here they are far more common. Unless noted, the call rests on the fitted dose curve; in most records, active means well fitted curve in the direction sought with a large enough effect; inconclusive means small, poorly fitted or top-dose-only effect, or another doubt; inactive means no such curve, though single readings can be large; an effect the other way counts as inactive or inconclusive. Unless noted, on the % scale 0 is the no-effect control and ±100 the full control effect; potency means the concentration at half of the fitted maximal effect.
SMILES,Pf growth 96h,AMA1 RON2 block,VACV Venus inh,Pf growth 48h,VACV mCherry inh
O=C(O)Cc1ccc(NC(=O)c2ccc(NC(=O)C3CC3)cc2)cc1,5.86µM*,0.0%,-5.6%,-19.1%,-2.8%
COc1ccc(-n2ccc(-c3sc(NCc4cc(OC)c5c(c4)OCO5)nc3C)n2)cc1,x,x,-10.2%,x,-15.7%
CC(=O)Nc1ccc(NC(=O)CSc2nc(=O)n(CCCN3CCOCC3)c3c2CCC3)cc1,x,-7.9%,-18.6%,x,-5.7%
COc1ccc2[nH]cc(C(=O)CNc3nc(C)cs3)c2c1,36.1%,-0.9%,-8.4%,1.65µM*,-1.9%
O=C(C1Cc2ccccc2CN1S(=O)(=O)c1ccc(F)cc1)N1CCCCC1 (stereo not drawn),x,0.3%,x,-15.8%,x
CCOC(=O)c1ccccc1NC(=O)c1c(C)oc2ncnc(N3CCOCC3)c12,x,x,-7.6%,x,-14.1%
COc1ccc(OC)c(CN2CCN(CCc3ccccc3)C(CCO)C2)c1 (stereo not drawn),13.1µM*,5.1%,3.4%,-11.3%,-11.1%
Fc1ccc(-c2csc(-c3nc(-c4ccc(Br)s4)cs3)n2)cc1,x,x,-2.7%,x,0.7%
Cc1ccccc1NC(=S)NC(=O)c1cc(-c2ccccc2)nc2ccccc12,9.28µM*,62.3%,-11.8%,u,i
CCc1ccc(-n2c(N3CCN(c4ccc(F)cc4)CC3)nc3ccccc3c2=O)cc1,x,x,-21.4%,x,-13.2%
COc1ccc(CC2NCC(O)C2OC(C)=O)cc1 (stereo not drawn),x,1.5%,0.112µM*,x,0.0089µM*
CC(=O)Nc1ccc(S(=O)(=O)Nc2ncccn2)cc1,0.0%,-0.7%,-11.2%,5.7%,i
Cc1ccc(Cl)cc1N1CCN(Cc2cc3c(cc2O)CCC3)CC1,0.147µM*,-4.8%,x,x,x
CCN(CC)CCN(Cc1cc2cc3c(cc2[nH]c1=O)OCO3)C(=S)NCc1ccco1,6.57µM*,-2.8%,-20.1%,-4.3%,-7.0%
O=C(NC1CCCCC1)c1ccc(CSc2nc3cccnc3n2Cc2cccc(F)c2)cc1,x,x,-12.3%,x,-22.4%
Cc1cc(-c2ccccc2)n(-c2cc(N/N=C/c3ccccc3O)ncn2)n1,-10.7%,56.0%,u,13.1µM*,u
CCCOC(=O)c1c(N)sc2c1CCC2,u,-2.9%,-8.2%,-3.1%,-15.3%
CCCn1nc(C(=O)Nc2nc(-c3ccccn3)cs2)c2ccccc2c1=O,4.15µM*,-13.1%,x,4.15µM*,x
CC1(C)OC(=O)C2(Cc3ccc(Cl)cc3N3CCCCC32)C(=O)O1 (stereo not drawn),x,x,-9.7%,x,-17.8%
O=C(Nc1ccc(C(=O)O)cc1)Nc1ccc([N+](=O)[O-])cc1,8.4%,1.8%,-1.9%,-0.6%,i
O=C(C1=C[C@@H](c2ccc(Br)cc2)C[C@@H](OCc2ccc(CO)cc2)O1)N1CCN(Cc2ccc3c(c2)OCO3)CC1,14.7µM*,-20.8%,-26.3%,u,-14.4%
COC(=O)C1=NNC2C(=O)N(c3ccc(C)cc3)C(=O)C12 (stereo not drawn),u,-1.5%,x,12.1%,x
CCO[C@@H]1OC(C(N)=O)=C[C@H](c2ccc(C(F)(F)F)cc2)[C@H]1CCCO,u,3.3%,-4.6%,u,-8.1%
COc1c(Cl)cc(C(=O)O)cc1Cl,x,9.2%,-5.7%,x,-13.1%
CCC(C)(C)n1nnnc1C(c1ccc(C)cc1)N1CCN(Cc2ccc3c(c2)OCO3)CC1 (stereo not drawn),u,-2.2%,x,14.7µM*,x
SMILES,Pf growth 96h,AMA1 RON2 block,VACV Venus inh,Pf growth 48h,VACV mCherry inh
CCNc1nc(C#N)nc(Nc2ccccc2)n1,x,x,-24.3%,x,-11.8%
CCCCNc1nnc(SCC(=O)N2CCN(S(=O)(=O)c3ccc4ccccc4c3)CC2)s1,5.22µM*,2.3%,u,x,u
CC(=O)N1CCN(c2ccc(NC(=O)c3ccc(Cl)cc3)cc2)CC1,u,4.0%,x,-3.8%,x
Cn1c(C(=O)N2CCN(Cc3ccc4c(c3)OCO4)CC2)cc2sccc21,10.4µM*,-17.7%,x,u,x
C=CC(=O)Nc1cccc(Oc2cc(Cl)nc3[nH]ccc23)c1,x,-15.6%,1.58µM*,x,u
Cc1ccc(S(=O)(=O)CC(=O)Nc2nc3c(C)cc(C)cc3s2)cc1,x,x,-2.7%,x,-13.9%
Cc1cccc(N(CC(=O)NCCSCc2ccccc2)S(=O)(=O)c2ccccc2)c1C,x,x,-15.7%,x,-19.5%
COCCn1c(C)cc(O)c(C(c2ccc(Cl)cc2)N2CCCCC2)c1=O (stereo not drawn),x,x,-13.1%,x,-11.9%
S=C1NCN(Cc2ccco2)CN1CCc1ccccc1,8.28µM*,-10.4%,x,u,x
CN1CCc2nc3sc(C(=O)c4ccc(F)cc4)c(N)c3cc2C1,x,x,35.3%,x,1.2%
Cc1ccc(CN2CCN(/N=C/c3ccccc3)CC2)cc1,2.0%,-26.1%,-3.6%,0.6%,u
Cc1ccsc1C(=O)N(Cc1cc2ccc(F)cc2nc1N1CCC(O)CC1)CC1CCCO1 (stereo not drawn),x,x,4.5%,x,-7.0%
COc1ccccc1NC(=O)NCc1ccc2c(c1)OCO2,14.7µM*,x,x,20.5%,x
CC1=CC2=NC(=O)/C(=C\c3cc(C)n(-c4ccccc4F)c3C)C(=N)N2O1,u,23.6%,-10.3%,10.4µM*,i
Cc1ccc(OCc2nc(-c3ccccn3)no2)c(Br)c1,2.33µM*,14.6%,x,13.6%,x
COc1ccc(C(=O)O)c(O)c1OC,x,x,0.0%,x,i
COc1ccc(CCNC(=O)c2c(N)n(CCN3CCOCC3)c3nc4ccccc4nc23)cc1OC,4.65µM*,19.4%,u,9.28µM*,u
CN(C)CCCN(C(=O)c1ccc(S(=O)(=O)N2CCc3ccccc32)cc1)c1nc2c(Cl)cccc2s1,u,-0.3%,u,u,-13.7%
COC(=O)[C@@]12CCCN1[C@H](c1ccc(SC3CCCCC3)cc1)[C@H]1C(=O)N(C)C(=O)[C@H]12,u,7.6%,-26.2%,10.4µM*,-9.6%
Cc1cccc(NC(=O)C(NS(=O)(=O)c2ccc3c(c2)oc(=O)n3C)C(C)C)c1 (stereo not drawn),x,x,-7.0%,x,-9.6%
Cn1c(=O)c2c(SCC(=O)N3CCc4ccccc43)nc(-c3cccc(F)c3)nc2n(C)c1=O,x,x,-0.5%,x,-8.8%
CCC1=C(c2ccc(C)cc2)S(=O)(=O)N=C1N1CCC(C(=O)NCCc2ccc(Cl)cc2)CC1,x,x,u,x,-24.0%
Cc1cc(C(=O)Nc2ccccc2-c2nc(CNC(=O)c3cscn3)c(C)o2)c(C)o1,x,x,0.4%,x,-9.9%
COc1ccc(N2CCN(C(=O)c3cc(-c4cc(OC)ccc4OC)nc4ccccc34)CC2)cc1,-15.3%,5.01µM*,-24.4%,u,-29.0%
COc1ccc(S(=O)(=O)N/N=C\c2ccc([N+](=O)[O-])o2)c(OC)c1,10.4µM*,-7.7%,-5.4%,2.7%,-0.5%
COc1ccc(NS(=O)(=O)c2cc(NC(=O)C3CC3)ccc2N2CCCCC2)cc1,10.4µM*,10.7%,-21.5%,-26.7%,-5.9%
Cc1cc(NC(=O)c2ccccc2)ccc1NC(=O)Cc1ccccc1,4.15µM*,-5.2%,-15.0%,-12.4%,i
CCOC(=O)c1sc2nc3c(SCC(=O)O)cc(C(=O)c4cc(F)ccc4O)cn3c(=O)c2c1C,31.3%,-6.3%,-1.2%,-4.0%,-7.8%
